This is an account of results in PubChem BioAssay (NCATS).

Records with an inconclusive call do not appear. A call without a number means that no potency is given here. Active and inactive are the calls of the source. Calls come from the whole dose curve; as a rule, active = well fitted inhibition curve with a large enough effect; inconclusive = small, poorly fitted or top-dose-only effect; inactive = flat fitted curve, though single readings scatter.

Calcium and integrin-binding protein 1 (Homo sapiens), sequence (Q99828 whole entry, looked up): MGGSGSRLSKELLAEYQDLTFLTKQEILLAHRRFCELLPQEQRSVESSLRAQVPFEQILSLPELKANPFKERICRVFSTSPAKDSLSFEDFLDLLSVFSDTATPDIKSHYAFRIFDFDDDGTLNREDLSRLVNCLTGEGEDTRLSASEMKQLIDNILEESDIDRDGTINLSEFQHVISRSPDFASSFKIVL

This experiment has as its target Calcium and integrin-binding protein 1 (Homo sapiens) (UniProt Q99828). The experiment in a line: Primary qHTS for Identification of Calcium Integrin Binding Protein 1 (CIB1) Competitor (AID 1508620).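 Note: GST tagged CIB1 binding a fluorescein labelled alphaIIb integrin peptide tracer; top concentration of the series differs between compounds.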 The settings on record: CIB1-GST / FITC-alphaIIb peptide fluorescence polarization; series mostly up to 57.7 µM. The method, boiled down: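 CIB1-GST (1 uM final) and compound incubated 15 min at room temperature before adding FITC-alphaIIb peptide tracer (100 nM final). Competition for binding read by fluorescence polarization (ex 480, em 540) after another 15 min at room temperature.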
On the technique in general: Quantitative high-throughput screening tests each substance at several concentrations.
Take `CC1(C)CC(NC(=O)C(=O)Nc2ccc(Cl)cc2)CC(C)(C)N1`: the Potency result was “inactive”.

Consider `Cn1c2ccc(NC(=O)c3ccccc3)cc2c(=O)n2nc(C(=O)O)cc12`, for which the Potency result is “inactive”. As for `COc1cc(Nc2nc3ccccc3nc2NS(=O)(=O)c2cccc(NC(=O)c3ccc(C)c(OC)c3)c2)cc(OC)c1`, the entry is “inactive”. Turning to `Oc1ccccc1-c1cc(-c2ccccc2F)[nH]n1`, the Potency result was “inactive”. Take `COc1ccc(-c2ccn(CC[C@](C)(C(=O)NO)S(C)(=O)=O)c(=O)c2)c(F)c1`: the Potency result is “inactive”. As for `COc1ccccc1N1CCN(CCCCNC(=O)c2ccc(-c3cscn3)cc2)CC1`, the entry is “inactive”. Under `Nc1ncnc2c1c(COc1cccc(Cl)c1)nn2C1CCOCC1` stands “inactive”; under `Cc1ccc(Cl)cc1N(CC(=O)Nc1c(F)cccc1F)S(C)(=O)=O`, “inactive”; under `NC1=NC2(c3cc(NC(=O)c4ccc(F)cn4)ccc3F)COCC2CS1` (centres undefined), “inactive”.

With `Cc1nnc(-c2ccc3occ(-c4ccc(S(C)=O)cc4)c3c2)o1` (centres undefined), the Potency result is “inactive”. As for `NC[C@H]1CCC[C@@H](CNC(=O)[C@@H](Cc2c[nH]c3ccccc23)NC(=O)N2CCC3(C=Cc4ccccc43)CC2)C1`, the entry is “inactive”; as for `COc1cccc(Cn2ncc3c4sc(S(C)=O)cc4n(C)c3c2=O)c1` (centres undefined), “inactive”. Under `Cc1ccc2[nH]c(=O)c(C3=NN(C(=O)CCC(=O)O)C(c4ccc(Br)cc4)C3)c(-c3ccccc3)c2c1` (centres undefined) stands “inactive”. For `Cc1ccccc1-c1cc(N2CCN(C)CC2)ncc1N(C)C(=O)C(C)(C)c1cc(C(F)(F)F)cc(C(F)(F)F)c1`, the Potency result was “inactive”.

As for `CN1CCc2cc(Cl)c(O)cc2[C@@H](c2cccc3c2OCC3)C1`, the Potency entry is “inactive”.

Take `CCOc1nc2c(N)ncnc2n1CC`: the Potency entry was “inactive”.

On to `CCOc1ccc(-c2nn3ncccc3c2-c2ccc(S(C)(=O)=O)cc2)cc1`, for which the Potency result is “inactive”. Under `CC(C)[C@@](O)(c1ccc2cc(OC(F)F)c(OC(F)F)cc2c1)c1cn[nH]n1` stands “inactive”; under `COc1ccnc(CCc2nc3ncccc3[nH]2)c1`, “inactive”.

In the case of `CC1(C)CC[C@]2(C(=O)O)CC[C@]3(C)C(=CCC4[C@@]5(C)C[C@@H](O)[C@H](O)[C@@](C)(CO)C5[C@H](O)C[C@]43C)[C@@H]2C1` (some centres undefined), the Potency result was “inactive”. On to `CN[C@H](CNC(=O)N1CCC[C@@H]([C@@H](OCCNC(=O)OC)c2cccc(Cl)c2)C1)C[C@H]1CCCOC1`, for which the Potency result is “inactive”. Under `CCC(=O)N1CCc2cc(OC)c(O)cc2C1` stands “inactive”; under `Cc1ccc(COC(=O)N2CC[C@@H](CNc3ncccn3)[C@@H](F)C2)cc1`, “inactive”. Under `Oc1ccc(CC2NCCc3cc(O)c(O)cc32)cc1` (centres undefined) stands “inactive”; under `Cc1ccc2nc(NC(=O)CSc3nc4c(c(=O)n3-c3ccc(F)cc3)SCC4)sc2c1`, “inactive”. As for `COc1cccc(OC)c1-c1cc(C(=O)N[C@@H](CC(C)C)C(=O)O)nn1-c1ccnc2cc(Cl)ccc12`, the entry is “inactive”; as for `CC(=O)NCC1CN(c2ccc(-c3ccc(CNCc4cn[nH]n4)cc3)c(F)c2)C(=O)O1` (centres undefined), “inactive”. `CN1CCCC1Cc1c[nH]c2ccc(CCS(=O)(=O)c3ccccc3)cc12` (centres undefined): the Potency result is “inactive”. Under `Cc1ccc(-n2nc(C(C)(C)C)cc2NC(=O)Nc2cc(COc3cccnc3)[nH]n2)cc1` stands “inactive”.

Turning to `CCC1(O)CC2c3cc(OC)c(OC)cc3CCN2CC1CC(C)C` (centres undefined), the Potency entry was “inactive”. As for `C[C@@H](NC(=O)c1cc(C(=O)N[C@@H](Cc2ccccc2)[C@H](O)CNC2CC2)cc(N(C)S(C)(=O)=O)c1)c1ccccc1`, the entry is “inactive”; as for `CC1=CCC2C(C)(C)CCCC2(C)C1CC12OC1C(O)C(CO)=CC2O` (centres undefined), “inactive”; as for `CCCSc1nc(NC2CC2c2ccc(F)c(F)c2)c2nnn(C3CC(OCCO)C(O)C3O)c2n1` (centres undefined), “inactive”. Consider `CC(=O)N[C@H]1[C@H](O[C@H]2CC[C@]3(C)C4CC=C5[C@@H]6CC(C)(C)CC[C@]6(C(=O)O)[C@H](O)C[C@@]5(C)[C@]4(C)CC[C@H]3C2(C)C)O[C@H](CO)[C@@H](O)[C@@H]1O` (some centres undefined), for which the Potency entry was “inactive”. Under `COc1cccc(OC)c1-c1ccc(C[C@H](NC(=O)c2c(Cl)cccc2Cl)C(=O)O)cc1` stands “inactive”. Regarding `N[C@@H](CCNCc1ccc(Cl)cc1)C(=O)N1CCCCC1`, the Potency entry was “inactive”.

`COc1cccc(CN(C(=O)CC(C)(C)C)C2CC(C(=O)N3CCNCC3)N(Cc3ccc4c(c3)OCO4)C2)c1` (centres undefined): the Potency entry is “inactive”. Regarding `O=C(NC1CCN(CC(F)(F)F)CC1)c1ccc(-c2cccc(F)c2)nc1`, the Potency result was “inactive”. Consider `O=C(O)c1cc(C(F)(F)F)ccc1N1CC[C@H](OCc2ccccn2)C1`, for which the Potency entry is “inactive”.
